Drawing on PubChem BioAssay (Tox21), this text covers Potency for seven molecules.

Assay [1] in a line: Nuclear factor erythroid 2-related factor 2/antioxidant responsive element (Nrf2/ARE) small molecule agonists: qHTS cell viability counter screen in human keratinocytes (AID 1919968; active means well fitted curve in the direction sought with a large enough effect in the repeat runs; an effect the other way counts as inactive or inconclusive; further: nearly all actives have a fitted effect of over 55% in size). The procedure, abridged:
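Viability counter-screen: KeratinoSens reporter cells, DMSO-delivered compounds, 23 h at 37 C, CellTiter-Fluor fluorescence.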
For orientation: Quantitative high-throughput screening tests each substance at several concentrations.

Assay [2] deals with Gonadotropin-releasing hormone receptor (Homo sapiens) (UniProt P30968). Kind of assay: Human gonadotropin-releasing hormone receptor (GnRHR) small molecule agonists, calcium flux assay in GnRHR-HEK293 cells (AID 1920063). Further: nearly all actives have a fitted effect of over 35% in size. The procedure, abridged:
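Tox21-format agonist screen using human GnRHR-expressing HEK293 cells and a fluorescent calcium dye; kinetic 3-min fluorescence reading after compound addition, 15-point concentration series run in triplicate.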
A general note: A change in cytosolic calcium serves as a functional read-out for many receptors and channels.

The target of assay [3] is KiSS-1 receptor (Homo sapiens) (UniProt Q969F8). Briefly: Human kisspeptin (KISS1R) small molecule agonists, calcium flux assay in KISS1R-HEK293 cells (AID 1920064; active means well fitted curve in the direction sought with a large enough effect in the repeat runs; an effect the other way counts as inactive or inconclusive). Put shortly:
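Intracellular calcium mobilization in KISS1R-HEK293 cells was recorded by fluorescence (Ex/Em 480/540) for 3 min following compound addition to cells pre-loaded 1 h with calcium dye.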

Assay [4] can be described thus: G protein-coupled receptor (GPCR) small molecule agonists, calcium flux assay: HEK293 wild type cell line counter screen (AID 1920065). The procedure, abridged:
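In this agonist-mode screen, ATP is the positive control and DMSO the vehicle. Cells grow 18 h before a 1 h dye incubation at 37 C; signal is taken at Ex/Em 480/540 over 3 min.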

Assay [5] is described as follows: p53 small molecule agonists, cell-based qHTS assay with human liver microsomes: qHTS cell viability counter screen (AID 1963579). Further: nearly all actives have a fitted effect of over 45% in size. The procedure, abridged:
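p53RE-bla cells, 4,000/well, dosed 5 hours after plating, with human liver microsomes (0.5 mg/mL final) plus NADPH (0.5 mg/mL final), 16 hours at 37 C. Viability read as CellTiter-Glo luminescence after 30 min at room temperature.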

Assay [6] can be described thus: p53 small molecule agonists, cell-based qHTS assay with rat liver microsomes: qHTS cell viability counter screen (AID 1963580). Further: nearly all actives have a fitted effect of over 45% in size. The procedure, abridged:
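In HCT-116 cells carrying a p53 response element-bla reporter, compounds were metabolically activated in situ by rat liver microsomes with NADPH over 16 h. Cell ATP content then served as the cytotoxicity measure.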

A short description of assay [7]: p53 small molecule agonists, cell-based qHTS assay: qHTS cell viability counter screen (AID 1963581). Further: nearly all actives have a fitted effect of over 45% in size. Put shortly: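 Compounds are pinned onto HCT-116 p53RE-bla cells and left 16 h at 37 C. Following the reporter FRET read, ATP is quantified by CellTiter-Glo luminescence after 30 min at room temperature.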
The target of assay [8] is 5-hydroxytryptamine receptor 2A (Homo sapiens) (UniProt P28223). Briefly: 5-hydroxytryptamine receptor 2A (HTR2A) small molecule antagonists, cell-based qHTS assay (AID 1963586). Further: nearly all actives have a fitted effect of over 45% in size. Further: potency means the concentration at half of the fitted maximal effect. The procedure, abridged:
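Antagonist-mode intracellular calcium assay: DOI (4 nM) added after 5 min compound pre-incubation at room temperature to dye-loaded HTR2A-CHO cells. Fluorescence followed for 3 min, sampled every second.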

Assay [9] shares this target. Kind of assay: 5-hydroxytryptamine receptor 2A (HTR2A) small molecule agonists, cell-based qHTS assay (AID 1963587). Further: nearly all actives have a fitted effect of over 30% in size. The procedure, abridged:
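HTR2A-CHO cells, plated 18 h at 37 C/5% CO2, dye-loaded 1 h at 37 C; compounds in DMSO added by pin tool (agonist mode). Intracellular calcium flux read as kinetic fluorescence on FDSS over 2 min at 1 s intervals.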

For assay [10], the target named is Muscarinic acetylcholine receptor M1 (Homo sapiens) (UniProt P11229). Briefly: Cholinergic receptor muscarinic 1 (CHRM1) small molecule antagonists, cell-based qHTS assay (AID 1963588). Further: nearly all actives have a fitted effect of over 40% in size. The procedure, abridged: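 CHRM1-CHO calcium-flux assay, antagonist mode. Cells were seeded 18 h, dye-loaded 1 h at 37 C and given compound for 5 min at RT, then acetylcholine was added at 50nM. FDSS fluorescence was read 3 min; 15 concentrations, three runs.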

Assay [11] has the same target. Kind of assay: Cholinergic receptor muscarinic 1 (CHRM1) small molecule agonists, cell-based qHTS assay (AID 1963589). Further: nearly all actives have a fitted effect of over 35% in size. The procedure, abridged:
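Stable CHRM1-CHO cells (human receptor) were incubated 18 h, dye-loaded for 1 h at 37 C and exposed to test compounds for agonist activity, with calcium-dependent fluorescence followed kinetically.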

Assay [12] is described as follows: cAMP Responsive Elements (CRE) small molecule agonists, cell-based qHTS assay (AID 1963590). Put shortly: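 FRET-based beta-lactamase readout (LiveBLAzer B/G, 2 h RT) quantified CRE activation in HEK 293T CRE-bla cells after 3 h treatment with DMSO-dissolved compounds.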
Assay [13] can be described thus: cAMP Responsive Elements (CRE) small molecule antagonists, cell-based qHTS assay (AID 1963591; active means well fitted inhibition curve with a large enough effect in the signal ratio in the repeat runs, not every such curve was filed as active; the % refers to the signal ratio). Put shortly:
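qHTS in CRE-bla HEK 293T cells: compound in DMSO, then 0.25 uM NKH477 (final), 3 h at 37 °C/5% CO2; beta-lactamase FRET read-out after 2 h substrate incubation.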

Assay [14] addresses Beta-2 adrenergic receptor (Homo sapiens) (UniProt P07550). Briefly: Adrenergic beta2 receptor (ADRB2) small molecule antagonists, cell-based qHTS assay (AID 1963592). Further: series mostly up to about 92 µM; nearly all actives have a fitted effect of over 50% in size. The procedure, abridged: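 Cells (CHO, stable ADRB2 overexpression) incubated 18-20hr at 37C; compounds added from DMSO; agonist mix (1nM isoproterenol, 100uM IBMX, 25uM Ro-20-1724) added; 0.5hr RT; d2-cAMP and anti-cAMP-cryptate added; 1hr RT; 665/615 nm read.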

Assay [15] has as its target D(2) dopamine receptor (Homo sapiens) (UniProt P14416). Briefly: Dopamine D2 receptor (DRD2) small molecule agonists, cell-based qHTS assay (AID 1963594). Further: nearly all actives have a fitted effect of over 35% in size. The procedure, abridged: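 HEK293 cells stably expressing DRD2 were cultured 24 h at 37 C, then given Ro20-1724 (0.1 mM final) and compounds for 10 min at room temperature. NKH477 (200nM) was then added for 30 min. cAMP was read by HTRF.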

Assay [16] can be described thus: p53 small molecule agonists, cell-based qHTS assay with rat liver microsomes (AID 1963578). Put shortly:
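p53RE-bla cells, 4,000/well, pre-incubated 5 h, then given compounds plus rat liver microsomes (0.5 mg/mL final) and NADPH (0.5 mg/mL final). Incubation 16 h at 37 C; beta-lactamase reporter read by LiveBLAzer fluorescence after 2 h at room temperature.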

Assay [17] is described as follows: p53 small molecule agonists, cell-based qHTS assay (AID 1963582; active means well fitted activation curve with a large enough effect in the signal ratio in the repeat runs, not every such curve was filed as active; the % refers to the signal ratio). The procedure, abridged:
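Agonist activity was scored from beta-lactamase FRET fluorescence in p53RE-bla cells treated 16 h at 37 C with compounds in DMSO, substrate incubation being 2 h at room temperature.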

In assay [18] the target is Beta-2 adrenergic receptor (Homo sapiens) (UniProt P07550). Briefly: Adrenergic beta2 receptor (ADRB2) small molecule agonists, cell-based qHTS assay (AID 1963593).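 Further: CHO cells stably overexpressing human ADRB2.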 Put shortly:
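CHO cells stably over-expressing ADRB2 were plated overnight at 37C, then dosed with compounds plus a stimulation mix containing 100uM IBMX and 25uM Ro-20-1724 for 0.5hr at room temperature. cAMP was measured by HTRF competition, 1hr.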

The nature of assay [19]: p53 small molecule agonists, cell-based qHTS assay with human liver microsomes (AID 1963577). Put shortly: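 p53RE-bla cells, 4,000/well, compound added after 5 h, with human liver microsomes 0.5 mg/mL and NADPH 0.5 mg/mL final; 16 h at 37 C, then LiveBLAzer 2 h RT, fluorescence.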
The target of assay [20] is D(2) dopamine receptor (Homo sapiens) (UniProt P14416). Kind of assay: Dopamine D2 receptor (DRD2) small molecule antagonists, cell-based qHTS assay (AID 1963595; active means well fitted inhibition curve with a large enough effect in the signal ratio in the repeat runs, with a control signal flat; the % refers to the signal ratio). The procedure, abridged: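 DRD2-HEK293; 0.1 mM Ro20-1724; cpd 10 min RT; NKH477 200 nM + quinpirole 12 nM, 30 min RT; HTRF cAMP (cAMP-d2/anti-cAMP cryptate), 665/620 nm ratio after 1 h.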

“And” between values parts separate entries of the source, which are not always exact repeats. Identical values can stand only once. Inconclusive results are not listed. The source made the active and inactive calls. Unless noted, the call rests on the fitted dose curve.

Sequence of Gonadotropin-releasing hormone receptor (Homo sapiens) (P30968 whole entry, looked up): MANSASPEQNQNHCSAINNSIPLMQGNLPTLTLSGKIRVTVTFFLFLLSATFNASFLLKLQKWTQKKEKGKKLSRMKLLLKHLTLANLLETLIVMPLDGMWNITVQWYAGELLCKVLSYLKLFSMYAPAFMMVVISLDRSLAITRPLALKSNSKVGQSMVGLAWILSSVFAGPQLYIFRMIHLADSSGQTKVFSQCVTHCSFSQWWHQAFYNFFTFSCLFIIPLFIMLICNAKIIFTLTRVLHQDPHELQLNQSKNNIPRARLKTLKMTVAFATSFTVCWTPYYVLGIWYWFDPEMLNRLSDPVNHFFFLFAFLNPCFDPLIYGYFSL
Sequence of D(2) dopamine receptor (Homo sapiens) (P14416 whole entry, looked up): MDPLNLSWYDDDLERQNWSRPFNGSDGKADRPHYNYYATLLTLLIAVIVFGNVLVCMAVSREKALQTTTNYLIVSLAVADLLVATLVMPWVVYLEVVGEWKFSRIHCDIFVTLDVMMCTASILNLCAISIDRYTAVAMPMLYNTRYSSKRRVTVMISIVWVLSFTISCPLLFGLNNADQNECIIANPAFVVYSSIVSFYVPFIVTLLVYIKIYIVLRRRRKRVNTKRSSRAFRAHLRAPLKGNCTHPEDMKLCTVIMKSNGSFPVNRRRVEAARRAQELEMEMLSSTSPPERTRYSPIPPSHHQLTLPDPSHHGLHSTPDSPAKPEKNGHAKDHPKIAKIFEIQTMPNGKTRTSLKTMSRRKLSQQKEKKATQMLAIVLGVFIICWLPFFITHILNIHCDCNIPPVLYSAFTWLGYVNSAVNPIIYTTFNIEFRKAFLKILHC
Sequence of 5-hydroxytryptamine receptor 2A (Homo sapiens) (P28223 whole entry, looked up): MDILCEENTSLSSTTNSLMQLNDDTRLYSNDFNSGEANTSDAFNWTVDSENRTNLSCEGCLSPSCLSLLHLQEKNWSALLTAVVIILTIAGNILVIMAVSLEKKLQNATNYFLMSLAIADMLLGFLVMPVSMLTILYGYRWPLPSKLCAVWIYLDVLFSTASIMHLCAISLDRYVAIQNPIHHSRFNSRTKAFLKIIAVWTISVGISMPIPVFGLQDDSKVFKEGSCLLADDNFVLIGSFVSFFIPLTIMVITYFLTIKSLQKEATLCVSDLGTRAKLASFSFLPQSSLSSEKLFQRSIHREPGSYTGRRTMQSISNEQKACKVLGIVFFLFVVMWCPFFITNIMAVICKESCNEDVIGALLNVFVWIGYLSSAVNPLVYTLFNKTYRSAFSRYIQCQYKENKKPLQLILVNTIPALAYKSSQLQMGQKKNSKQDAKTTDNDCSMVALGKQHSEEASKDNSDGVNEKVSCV
Sequence of KiSS-1 receptor (Homo sapiens) (Q969F8 whole entry, looked up): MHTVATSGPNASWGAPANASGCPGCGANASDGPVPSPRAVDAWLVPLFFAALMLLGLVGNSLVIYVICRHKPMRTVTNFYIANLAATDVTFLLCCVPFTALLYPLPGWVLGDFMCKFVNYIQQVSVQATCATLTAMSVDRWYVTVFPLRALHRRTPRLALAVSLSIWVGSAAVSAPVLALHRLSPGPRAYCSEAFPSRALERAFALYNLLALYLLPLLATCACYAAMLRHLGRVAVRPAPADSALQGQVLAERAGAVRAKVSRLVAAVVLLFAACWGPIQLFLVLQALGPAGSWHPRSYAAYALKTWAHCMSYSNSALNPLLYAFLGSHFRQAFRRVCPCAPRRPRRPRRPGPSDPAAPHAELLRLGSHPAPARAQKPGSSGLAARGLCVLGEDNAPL
Sequence of Beta-2 adrenergic receptor (Homo sapiens) (P07550 whole entry, looked up): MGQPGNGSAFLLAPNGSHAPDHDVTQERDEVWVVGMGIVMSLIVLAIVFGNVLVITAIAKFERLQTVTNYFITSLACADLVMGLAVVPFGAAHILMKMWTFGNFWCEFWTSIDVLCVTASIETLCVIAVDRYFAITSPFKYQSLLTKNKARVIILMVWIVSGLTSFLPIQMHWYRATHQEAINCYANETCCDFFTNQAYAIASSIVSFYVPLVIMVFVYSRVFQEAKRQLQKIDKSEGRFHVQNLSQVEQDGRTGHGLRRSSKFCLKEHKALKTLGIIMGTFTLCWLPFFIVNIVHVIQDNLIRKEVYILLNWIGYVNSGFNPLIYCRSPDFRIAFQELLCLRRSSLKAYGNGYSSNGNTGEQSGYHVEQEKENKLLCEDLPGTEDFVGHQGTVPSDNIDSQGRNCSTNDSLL
Sequence of Muscarinic acetylcholine receptor M1 (Homo sapiens) (P11229 whole entry, looked up): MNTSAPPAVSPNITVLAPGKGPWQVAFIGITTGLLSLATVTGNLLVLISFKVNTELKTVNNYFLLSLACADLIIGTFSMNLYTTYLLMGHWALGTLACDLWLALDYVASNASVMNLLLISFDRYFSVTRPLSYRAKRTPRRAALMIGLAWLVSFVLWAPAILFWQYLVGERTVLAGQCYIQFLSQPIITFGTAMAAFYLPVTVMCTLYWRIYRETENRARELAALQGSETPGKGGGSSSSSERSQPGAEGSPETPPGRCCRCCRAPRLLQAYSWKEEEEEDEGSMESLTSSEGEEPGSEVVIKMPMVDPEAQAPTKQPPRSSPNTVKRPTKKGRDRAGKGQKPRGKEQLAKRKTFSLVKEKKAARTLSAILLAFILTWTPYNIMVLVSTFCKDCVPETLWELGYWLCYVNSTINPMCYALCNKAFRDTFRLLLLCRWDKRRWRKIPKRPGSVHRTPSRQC

On to `CCCCOCCOCCOC(=O)CCCCC(=O)OCCOCCOCCCC`, for which the Potency result in assay [1], in assay [2], in [3], in [4], in assay [5] and in assay [6] was “inactive” throughout. The Potency result in [7], in [8], in assay [9], in assay [10], in [11] and in assay [12] was “inactive” in each case. The Potency entry in assay [13], in [14] and in assay [15] was “inactive” throughout.

For `CN1CCCC1`, the Potency result in [1], in assay [2], in assay [3], in assay [4], in assay [16] and in [5] was “inactive” in each case. For the same molecule, the Potency result in [6], in assay [7], in [17], in assay [8], in assay [11] and in [12] was “inactive” throughout. Moreover, the Potency entry in assay [13], in assay [14], in assay [18] and in [15] was “inactive” in each case.

`Oc1cccc2ccccc12`: the Potency result in assay [1], in assay [3], in [4], in assay [19], in assay [5] and in assay [7] was “inactive” throughout. Also, the Potency result in [17], in assay [8], in assay [9], in assay [10], in assay [11] and in assay [12] was “inactive” throughout. Besides, the Potency result in assay [13], in [15] and in [20] was “inactive” throughout.

For the molecule `CC(C=O)Cc1ccc(C(C)(C)C)cc1` (stereo unspecified), the Potency entry in assay [1], in assay [3], in [4], in assay [19], in assay [16] and in assay [5] was “inactive” throughout. In addition, the Potency result in [6], in [7], in assay [8], in assay [9], in assay [10] and in assay [11] was “inactive” each time. The Potency entry in assay [12], in assay [13], in assay [14], in assay [18], in [15] and in [20] was “inactive” in each case.

Regarding `O=C(Oc1ccccc1)c1ccc(O)cc1`, the Potency entry in assay [1], in assay [2], in assay [3], in assay [19], in [16] and in assay [5] was “inactive” each time. In addition, the Potency entry in assay [6], in assay [7], in assay [17], in [9], in assay [10] and in [11] was “inactive” each time. Besides, the Potency entry in [12], in assay [13], in assay [15] and in assay [20] was “inactive” throughout. For the same molecule, the Potency in assay [8] is 26.7 µM (active) and 13.3 µM (active).

For the molecule `Clc1cc(Cl)c(Cl)c(Cl)c1Cl`, the Potency result in assay [1], in [2], in assay [4], in assay [16], in assay [5] and in assay [6] was “inactive” throughout. The Potency result in assay [7], in assay [17], in [8], in [11], in [12] and in assay [13] was “inactive” throughout. The Potency entry in [14], in [18] and in assay [15] was “inactive” throughout.

On to `OC1CCCC1`, for which the Potency entry in assay [1], in [2], in assay [4], in assay [5], in assay [7] and in [8] was “inactive” throughout. For the same molecule, the Potency entry in assay [9], in [10], in assay [11], in assay [12], in assay [13] and in assay [14] was “inactive” throughout. Besides, the Potency entry in [18], in assay [15] and in [20] was “inactive” in each case.
